Screens deposited in PubChem BioAssay by several laboratories.
TLR9-MyD88 inh – blocks human TLR9 binding to MyD88; Q9NR96+Q99836; CHO BLA complementation TLR9-MyD88, CCF4 FRET ratio; inhibition, % at 4.98 µM; actives 0.21% (n = 340,000); AID 504734;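 active means inhibition above the mean over all tested compounds plus 3 SD, cut at about 21% in these data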;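 further: 0% = DMSO only wells and 100% = clavulanate BLA inhibitor control wells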
NOD2-RIPK2 inh – NOD2-RIPK2 protein interaction inhibition; O43353; CHO BLA complementation NOD2-RIPK2, CCF4 ratio; inhibition, % at 4.98 µM; actives 0.38% (n = 360,000); AID 624267; in the data active means inhibition above about 21%;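 further: 0% = vehicle only and 100% = reference blocker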
TLR4-MyD88 BLA – blocks binding of human TLR4 to MyD88 | O00206+Q99836 | actives 0.18% (n = 200,000) | HeLa CL3-4 TLR4/MyD88 BLA complementation, FRET ratio | inhibition, % at 8.4 µM; in the data active means inhibition above about 25%;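 further: 0% = vehicle and 100% = reference inhibitor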
Target sequence (O00206 whole entry, looked up): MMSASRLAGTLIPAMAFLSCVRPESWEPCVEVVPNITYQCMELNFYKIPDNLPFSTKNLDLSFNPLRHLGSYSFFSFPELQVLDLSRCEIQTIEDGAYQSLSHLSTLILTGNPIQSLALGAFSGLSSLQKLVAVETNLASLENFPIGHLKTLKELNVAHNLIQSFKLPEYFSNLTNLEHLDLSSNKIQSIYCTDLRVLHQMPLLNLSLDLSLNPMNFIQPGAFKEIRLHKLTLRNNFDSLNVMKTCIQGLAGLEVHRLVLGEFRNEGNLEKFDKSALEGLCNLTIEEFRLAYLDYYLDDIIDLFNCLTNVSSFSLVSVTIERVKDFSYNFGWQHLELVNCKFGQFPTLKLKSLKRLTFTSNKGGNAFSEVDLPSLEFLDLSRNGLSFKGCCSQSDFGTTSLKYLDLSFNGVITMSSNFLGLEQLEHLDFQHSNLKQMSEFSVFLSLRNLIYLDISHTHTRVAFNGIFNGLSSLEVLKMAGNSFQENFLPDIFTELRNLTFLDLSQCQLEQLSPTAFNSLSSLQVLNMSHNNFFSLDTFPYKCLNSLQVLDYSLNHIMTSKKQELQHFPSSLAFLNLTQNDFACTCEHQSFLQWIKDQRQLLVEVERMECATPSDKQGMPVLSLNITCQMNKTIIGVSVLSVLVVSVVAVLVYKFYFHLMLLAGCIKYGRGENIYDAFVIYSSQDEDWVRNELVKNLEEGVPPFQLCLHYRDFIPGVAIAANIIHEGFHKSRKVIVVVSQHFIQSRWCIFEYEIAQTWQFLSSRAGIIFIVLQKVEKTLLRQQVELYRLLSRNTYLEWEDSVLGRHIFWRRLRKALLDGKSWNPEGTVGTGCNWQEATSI
Target sequence (Q99836 whole entry, looked up): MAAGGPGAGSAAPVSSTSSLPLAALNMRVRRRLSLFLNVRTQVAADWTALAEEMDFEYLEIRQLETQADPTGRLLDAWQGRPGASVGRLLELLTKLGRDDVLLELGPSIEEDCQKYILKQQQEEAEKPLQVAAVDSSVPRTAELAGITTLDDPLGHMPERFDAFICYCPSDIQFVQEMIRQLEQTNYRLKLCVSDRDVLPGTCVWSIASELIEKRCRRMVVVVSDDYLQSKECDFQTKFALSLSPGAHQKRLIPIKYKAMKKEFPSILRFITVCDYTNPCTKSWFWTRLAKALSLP
ANO1 block – mouse TMEM16A channel inhibition, primary screen. Q8BHY3. HEK293 TMEM16A/YFP iodide influx fluorescence, ionomycin. normalized B-score (activity score, 25-100; higher = stronger inhibition) at 10 µM. actives 1.2% (n = 310,000). AID 588511;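 active means ratio plate-corrected score three or more library SD toward inhibition, starting fluorescence score within five deviations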;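 further: score derived from kinetic fluorescence span divided by baseline fluorescence per well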
TMEM16A act – activates or potentiates the mouse TMEM16A chloride channel | AID 623877 | Q8BHY3 | actives 0.3% (n = 340,000) | B-score at 10 µM | HEK293 TMEM16A/YFP-H148Q/I152L, iodide quench fluorescence; stronger effect = lower value;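 active means fluorescence-ratio B-score plate-corrected deviation score at least 3 library SD below zero, with starting fluorescence score within 5 deviations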;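 further: channel opened by trigger with iodide after compound preincubation; score built on the fluorescence ratio of max minus min over baseline; more negative score means more quench and so TMEM16A activation or potentiation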
m5-HT2A agonist – agonists of mouse serotonin 5-HT2A receptor (HTR2A). activation, % at 7.6 µM. P35363. actives 0.66% (n = 360,000). CHO-K1 mHTR2A beta-arrestin complementation, luminescence; percent of 30 µM serotonin response;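 active means activation above a run cutoff, the mean activation of all tested compounds plus 3 SD, cut at about 14% in these data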;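 further: 0% = plate median of compound wells and 100% = 30 µM serotonin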
MOR ag counter – counter-screen for mouse HTR2A agonists: human mu opioid receptor agonists | shares compounds with m5-HT2A agonist | U2OS OPRM1 beta-arrestin PathHunter, luminescence; DMSO 0%, DAMGO 9.3 µM 100% | activation, % at 9.3 µM | actives 5.3% (n = 2,300);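 active means mean activation above the mean of DMSO-only wells plus 3 SD, cut at about 0.5% in these data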
HTR2A ag conf – confirmation of mouse HTR2A serotonin receptor agonists | shares compounds with m5-HT2A agonist | CHO-K1 PathHunter beta-arrestin recruitment, luminescence; DMSO 0%, 30 µM serotonin 100% | activation, % at 7.6 µM | actives 19% (n = 2,300);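 active means mean activation across triplicates above the hit threshold derived in the original primary screen, cut at about 15% in these data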
NOD2-RIPK2 conf – NOD2-RIPK2 interaction inhibition confirmed. shares compounds with NOD2-RIPK2 inh. actives 70% (n = 1,200). AID 624370. inhibition, % at 4.98 µM. CHO cells, NOD2-RIPK2 BLA complementation, CCF4 FRET;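 active means mean inhibition across replicates above a set limit taken from the earlier primary screen, cut at about 21% in these data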;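 further: 0% = DMSO-only wells and the high end = clavulanate BLA-blocked wells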
BLA counter – hits BLA reporter in NOD2-RIPK2 inhibitor counterscreen | shares compounds with NOD2-RIPK2 inh | CHO BLA reporter, CCF4 FRET ratio | inhibition, % at 4.98 µM | actives 57% (n = 1,200);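 active means mean inhibition above the low-control mean inhibition plus three low-control SD, cut at about 11% in these data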;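 further: 0% = DMSO only wells and 100% = clavulanate high control wells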
* = called active by the depositor; i = inactive; . = not tested or not shown. Rows were chosen to be rich in hits. Some 2.4% of all compounds tested hit in one or more screens of this group.

SMILES	TLR9-MyD88 inh	NOD2-RIPK2 inh	TLR4-MyD88 BLA	ANO1 block	TMEM16A act	m5-HT2A agonist	NOD2-RIPK2 conf	BLA counter	others
COC(=O)CSc1ccc(S(=O)(=O)N2CCC(C)CC2)cc1[N+](=O)[O-]	-6	0	8	i	i	17*	.	.	MOR ag counter=0;HTR2A ag conf=-4
O=C(c1cccc(S(=O)(=O)NCc2ccccc2)c1)N1CCN(Cc2ccccc2)CC1	-5	-12	-1	i	i	-4	.	.
Cc1ccc(C)c(OCC(=O)Nc2ccc(S(=O)(=O)Nc3ccccn3)cc2)c1	-9	4	6	i	i	7	.	.
Cc1cc(C(=O)OCC(=O)c2ccc3c(c2)OCCO3)c(C)o1	6	-5	5	i	i	4	.	.
CC(NC(=O)COC(=O)C1=COCCO1)C12CC3CC(CC(C3)C1)C2 (configuration not stated)	-4	2	-5	i	i	-1	.	.
CC(=O)c1ccc(OCCCC(=O)Nc2ccc(C)c(S(=O)(=O)N3CCCCC3)c2)cc1	-8	36*	.	.	i	-4	-7	-7
COc1cc(NC(=O)c2ccc3c(SCC(=O)O)c4c(nc3c2)CCCC4)cc(OC)c1OC	6	-4	1	i	i	15*	.	.	MOR ag counter=-1;HTR2A ag conf=-3
Cc1c(NC(=O)CSc2ccccc2Cl)c(=O)n(-c2ccccc2)n1C	9	-6	3	i	i	2	.	.
COc1ccc2c(CC(=O)OCC(=O)N3CCc4ccccc43)coc2c1	2	-4	12	i	i	16*	.	.	MOR ag counter=0;HTR2A ag conf=-5
O=C(OCCN1C(=O)c2cccc3c(N4CCOCC4)ccc(c23)C1=O)c1cccc(Cl)c1	.	.	6	i	.	.	.	.
CC(C)(C)c1ccc(C(=O)NCCC(=O)N2CCCC2)cc1	-2	5	.	i	i	6	.	.
CN(CC(=O)Nc1ccc(F)cc1)C(=O)CN1C(=O)NC2(CCCC2)C1=O	-2	-15	.	.	i	20*	.	.	MOR ag counter=-1;HTR2A ag conf=-4
Cc1cccc(N2CCN(CC(O)COc3ccc4ccccc4c3)CC2)c1 (configuration not stated)	1	-10	.	.	i	15*	.	.	MOR ag counter=0;HTR2A ag conf=53*
Cc1c(-c2ccccc2)c(=O)oc2ccc(O)cc12	-6	-5	.	i	i	3	.	.
CCN(CC)Cc1nc2c(c(=O)[nH]1)C1(CCCC1)Cc1ccccc1-2	1	-6	-6	i	i	0	.	.
COc1ccc(C2CC(O)(c3ccccc3)Oc3cc(OC)ccc32)cc1 (configuration not stated)	4	7	.	i	i	-6	.	.
CC(=O)Nc1ccc(S(=O)(=O)N2CC(=O)NC(=O)C2)cc1	0	4	.	i	i	20*	.	.	MOR ag counter=0;HTR2A ag conf=-4
CC(C)Oc1ccc(CNC(=O)Cn2ccc3cc(S(=O)(=O)N4CCCC4)ccc32)cc1	3	27*	.	i	i	-1	-4	-1
COc1ccc(C(=O)C(CN2CCOCC2)c2ccccc2)cc1F (configuration not stated)	4	58*	-3	.	i	3	-4	-5
COc1cc2c3nnc(-c4ccc(F)cc4)c-3cn(Cc3ccccc3)c2cc1OC	12	67*	22	i	i	25*	66*	66*	MOR ag counter=0;HTR2A ag conf=7
CN1C(C(=O)NCc2cccc(C(F)(F)F)c2)CC2Cn3c(nc4cc(Cl)c(Cl)cc43)C21 (configuration not stated)	-6	-1	.	i	i	20*	.	.	MOR ag counter=0;HTR2A ag conf=-5
Cc1nnsc1S(=O)c1ccc(Cl)cc1 (configuration not stated)	3	-6	.	i	i	3	.	.
CCNc1ccc(S(=O)(=O)N(C)C)cc1[N+](=O)[O-]	7	-6	0	i	i	5	.	.
O=C(O)CCC(=O)N1N=C(c2ccccc2)CC1c1ccc(Br)cc1 (configuration not stated)	-2	-1	.	i	i	7	.	.
O=C(CC1CC1)N[C@@H]1CC[C@@H](CCNS(=O)(=O)c2ccc(F)cc2)O[C@@H]1CO	.	-3	.	.	.	2	.	.
SMILES	TLR9-MyD88 inh	NOD2-RIPK2 inh	TLR4-MyD88 BLA	ANO1 block	TMEM16A act	m5-HT2A agonist	NOD2-RIPK2 conf	BLA counter	others
O=S(=O)(c1cccs1)N1CCN(CC(O)COc2cccc(Br)c2)CC1 (configuration not stated)	-3	22*	9	i	i	1	-28	0
CC(Oc1ccc2c(c1)oc(=O)c1ccccc12)C(=O)NC(Cc1c[nH]c2ccc(O)cc12)C(=O)O (configuration not stated)	2	-10	.	i	i	0	.	.
Cc1cc(CSc2nc(C)cc(=O)[nH]2)c2ncccc2c1	5	-7	3	i	i	16*	.	.	MOR ag counter=-1;HTR2A ag conf=3
Cc1ccc(C2=CC(c3ccccc3)n3ncnc3N2)c(C)c1 (configuration not stated)	-7	-9	.	i	i	1	.	.
O=C(/C=C/c1ccccc1)NCCSCc1ccc(Cl)cc1	6	1	-5	i	i	-6	.	.
CC(=O)Nc1ccc(-c2ccnc3c2CC(C)(C(=O)Nc2ccc(Cl)cc2)O3)cc1 (configuration not stated)	.	21*	.	.	.	0	10	0
Cc1cc2cc(CCNC(=O)CCc3ccccc3)c(=O)[nH]c2cc1C	5	1	.	i	i	22*	.	.	MOR ag counter=-1;HTR2A ag conf=-3
COc1ccc(-c2csc(C(C)(O)c3ccc(F)c(F)c3)n2)cc1 (configuration not stated)	.	-11	.	.	.	15*	.	.	MOR ag counter=0;HTR2A ag conf=-4
O=C(O)C1CSC(c2ccc3c(c2)OCO3)N1 (configuration not stated)	0	-6	.	i	i	16*	.	.	MOR ag counter=-1;HTR2A ag conf=-5
COc1ccc(CNC(=O)C(c2ccc(C)o2)N(Cc2cccs2)C(=O)Cc2cccs2)cc1 (configuration not stated)	-1	7	-3	i	i	-2	.	.
O=C(OCc1cn([C@@H]2C[C@H](c3ccc(Cl)cc3)N(C(=O)C3CCCCC3)C[C@H]2O)nn1)c1ccccc1	-5	5	.	.	.	0	.	.
C[C@H](NC(=O)[C@@H]1CSC2c3ccccc3C(=O)N21)C(=O)NCc1c(F)cccc1Cl (some centres not stated)	-6	-1	.	i	i	17*	.	.	MOR ag counter=0;HTR2A ag conf=-4
